According to PubChem BioAssay (Tox21):
Results filed as inconclusive are left out. Where a call stands in place of a potency, no number is given. Active and inactive are the calls of the source. The call rests on the fitted dose curve; in most records, active means well fitted inhibition curve with a large enough effect in the signal ratio in the repeat runs (not every such curve was filed as active); inconclusive means weak or mixed curves; inactive means flat fitted curve, though single readings scatter; the % refers to the signal ratio.

Each molecule was assayed against Progesterone receptor (Homo sapiens) (UniProt P06401) (assay: qHTS assay to identify small molecule antagonists of the progesterone receptor (PR) signaling pathway (AID 1346795)). Conditions: PR-UAS-bla HEK293T, beta-lactamase FRET ratio, 16 h; series mostly up to 92.4 µM.
Description: National Center for Advancing Translational Sciences [NCATS]
NIH Chemical Genomics Center [NCGC]
U.S. Environmental Protection Agency [EPA]
National Institutes of Environmental Health Sciences [NIEHS]
National Toxicology Program [NTP]
U.S. Food and Drug Administration [FDA]
Progesterone receptor (PR), a nuclear hormone receptor, plays an important role in development, metabolic homeostasis and reproduction. […] Endocrine disrupting chemicals (EDCs) and their interactions with steroid hormone receptors like PR causes disruption of normal endocrine function. To identify the compounds that inhibit PR signaling, a PR-UAS-bla GripTite cell line i.e. PR-UAS-bla HEK293T (Invitrogen, Carlsbad, CA, USA) containing a beta-lactamase reporter gene under the control of an Upstream Activator Sequence (UAS) was used to screen Tox21 10K compound library.
Tox21 Assay Protocol Summary:
PR-UAS-bla HEK293T cells were dispensed at 3,000 cells/4 uL of assay medium containing 2% charcoal stripped FBS per well into black wall/clear-bottom 1536-well plates using a Multidrop Combi (ThermoFisher Scientific, Waltham, MA) dispenser. After the assay plates were incubated at a 37C and 5% CO2 for 6 hr, 23 nL of compounds dissolved in DMSO, positive controls or DMSO only was transferred to the assay plate by a Pintool station (Kalypsys, San Diego, CA), followed by addition of 1 uL (1nM as final concentration) of Promegestone (R5020) in assay medium using a BioRAPTR FRD (Flying Reagent Dispenser, Aurora Discovery, San Diego, CA). The plates were incubated at 37C and 5% CO2 for 16 hr. Then 1 uL of LiveBLAzer B/G FRET substrate was added using a FRD. After the plates were incubated at room temperature for 2 hours, fluorescence intensity was measured by an Envision plate reader (PerkinElmer, Shelton, CT).
Potency means the concentration at half of the fitted maximal effect.

Progesterone receptor (Homo sapiens), sequence (P06401 whole entry, looked up): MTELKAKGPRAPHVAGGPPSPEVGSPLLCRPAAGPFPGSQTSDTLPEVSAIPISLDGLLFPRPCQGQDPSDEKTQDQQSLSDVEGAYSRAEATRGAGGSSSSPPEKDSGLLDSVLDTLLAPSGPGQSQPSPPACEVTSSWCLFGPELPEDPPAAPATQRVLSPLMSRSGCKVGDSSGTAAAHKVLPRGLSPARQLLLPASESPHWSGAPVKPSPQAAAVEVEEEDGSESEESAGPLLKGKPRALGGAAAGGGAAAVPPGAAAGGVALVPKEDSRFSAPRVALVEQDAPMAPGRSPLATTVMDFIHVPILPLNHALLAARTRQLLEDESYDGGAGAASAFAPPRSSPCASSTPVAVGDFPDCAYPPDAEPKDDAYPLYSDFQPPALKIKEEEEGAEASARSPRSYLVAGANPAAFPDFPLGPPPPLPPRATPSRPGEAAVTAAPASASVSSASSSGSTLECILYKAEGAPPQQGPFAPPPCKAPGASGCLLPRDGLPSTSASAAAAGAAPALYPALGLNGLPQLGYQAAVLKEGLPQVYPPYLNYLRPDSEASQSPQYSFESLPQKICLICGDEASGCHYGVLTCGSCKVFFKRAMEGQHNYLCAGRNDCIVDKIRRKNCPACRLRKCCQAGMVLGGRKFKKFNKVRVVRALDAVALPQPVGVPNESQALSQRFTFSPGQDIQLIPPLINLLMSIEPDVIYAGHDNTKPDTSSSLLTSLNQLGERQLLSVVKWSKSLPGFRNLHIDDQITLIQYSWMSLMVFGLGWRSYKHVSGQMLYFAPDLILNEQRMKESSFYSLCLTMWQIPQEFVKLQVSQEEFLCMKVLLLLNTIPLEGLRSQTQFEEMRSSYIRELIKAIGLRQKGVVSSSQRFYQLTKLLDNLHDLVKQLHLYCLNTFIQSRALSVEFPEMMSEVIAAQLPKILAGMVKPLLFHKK

How did the Potency turn out when `O=C1NCCN1CCO` was run?
The Potency was “inactive”.

How did the Potency turn out when `CCC(=O)C1CC(C(C)C)CC=C1C` (stereo not given) was run?
Its Potency is “inactive”.

Which Potency does the source give for `CCOC(=O)c1ccccc1C(=C1C=C(Br)C(=O)C(Br)=C1)c1cc(Br)c(O)c(Br)c1` here?
Its Potency is 18.2 µM (active).

With `CC(C)=CCC1C(=O)N(c2ccccc2)N(c2ccccc2)C1=O` as the molecule, how does the Potency read?
The Potency was “inactive”.

With `O=C(O)c1cccc(-c2noc(-c3ccccc3F)n2)c1` as the molecule, how does the Potency read?
Its Potency is “inactive”.

`O=c1cc(-c2ccccc2)oc2ccc3ccccc3c12` was tested. Which Potency did it give?
The Potency was “inactive”.

`CCOC(C)=O` was tested. Which Potency did it give?
Its Potency is “inactive”.

With `CC(C)(c1ccccc1)c1ccccc1` as the molecule, how does the Potency read?
The Potency was “inactive”.

With `COC(=O)[C@H]1[C@H]2C[C@@H]3c4[nH]c5cc(OC)ccc5c4CCN3C[C@H]2C[C@@H](OC(=O)/C=C/c2ccc(O)c(OC)c2)[C@@H]1OC` as the molecule, how does the Potency read?
The Potency was “inactive”.

Which Potency does the source give for `C=C(C)C(=O)OCCOCCOC(=O)C(=C)C` here?
The Potency was “inactive”.

For `CCCCCC[C@@H](O)C/C=C\CCCCCCCC(=O)OCC(O)CO` (stereo not given in full), which Potency is on record?
The Potency was “inactive”.

How did the Potency turn out when `CCOc1ccc(Cc2nccc3cc(OCC)c(OCC)cc23)cc1OCC` was run?
Its Potency is 16.8 µM (active).

For `O=C(OC(=O)c1ccccc1)c1ccccc1`, which Potency is on record?
The Potency was “inactive”.

With `C=Cc1ccc(S(=O)(=O)O)cc1` as the molecule, how does the Potency read?
The Potency was “inactive”.

Which Potency does the source give for `O=C(CCc1ccc(O)cc1)c1c(O)cc(O)cc1O` here?
The Potency was 31.3 µM (active).

With `O=C1c2ccccc2C(=O)C1c1nc2ccccc2c(Br)c1O` as the molecule, how does the Potency read?
Its Potency is “inactive”.

With `Cc1[nH]cnc1CN1CCc2c(c3ccccc3n2C)C1=O` as the molecule, how does the Potency read?
Its Potency is “inactive”.

For `C=C1C[C@@]23CC[C@H]4[C@@](C)(CCC[C@@]4(C)C(=O)O[C@@H]4O[C@H](CO)[C@@H](O)[C@H](O)[C@H]4O)[C@@H]2CC[C@]1(O[C@@H]1O[C@H](CO)[C@@H](O)[C@H](O[C@@H]2O[C@H](CO)[C@@H](O)[C@H](O)[C@H]2O)[C@H]1O[C@@H]1O[C@H](CO)[C@@H](O)[C@H](O)[C@H]1O)C3`, which Potency is on record?
The Potency was “inactive”.

How did the Potency turn out when `O=[N+]([O-])c1cc(C2CCCCC2)c(O)c([N+](=O)[O-])c1` was run?
The Potency was 24.3 µM (active).

How did the Potency turn out when `c1csc(SSc2cccs2)c1` was run?
The Potency was 8.63 µM (active).

With `COC(=O)CS` as the molecule, how does the Potency read?
Its Potency is “inactive”.

`COC(=O)CCS` was tested. Which Potency did it give?
Its Potency is “inactive”.

How did the Potency turn out when `CNC(=O)c1cnn(-c2nc(N)c3ncn([C@@H]4O[C@H](CO)[C@@H](O)[C@H]4O)c3n2)c1` was run?
The Potency was “inactive”.

`Cc1cccc(O)c1N` was tested. Which Potency did it give?
The Potency was 30.9 µM (active).

For `CCC(OCCCOC)OC(C)=O` (stereo not given), which Potency is on record?
Its Potency is “inactive”.

How did the Potency turn out when `O=C1Cc2cc(Cl)ccc2N1` was run?
Its Potency is “inactive”.

With `Oc1c(I)cc(I)c2cccnc12` as the molecule, how does the Potency read?
The Potency was 7.5 µM (active).

For `CC1CC(OC(=O)C(O)c2ccccc2)CC(C)(C)N1C` (stereo not given), which Potency is on record?
The Potency was “inactive”.

`Nc1ccc(N=Nc2ccccc2)c(N)c1` was tested. Which Potency did it give?
Its Potency is 47.5 µM (active).

Which Potency does the source give for `C=C1CCC2CC1C2(C)C` (stereo not given) here?
Its Potency is “inactive”.

For `CCCCCC#CC(=O)OC`, which Potency is on record?
The Potency was “inactive”.

For `CN1CC(=O)N2[C@H](c3ccc4c(c3)OCO4)c3[nH]c4ccccc4c3C[C@@H]2C1=O`, which Potency is on record?
The Potency was “inactive”.

Which Potency does the source give for `CC(CN(C)C)C(C)(O)Cc1ccc(Cl)cc1` (stereo not given) here?
The Potency was “inactive”.

How did the Potency turn out when `COc1ccccc1N1CCN(CCCCNC(=O)c2ccc(-c3ccc(C(C)=O)cc3)cc2)CC1` was run?
The Potency was “inactive”.

`CC(=O)OCCN(CCOC(C)=O)c1ccc(N=Nc2ccc([N+](=O)[O-])cc2C#N)cc1` was tested. Which Potency did it give?
Its Potency is “inactive”.

Which Potency does the source give for `C1C[C@@H]2[C@H]3CC[C@H](C3)[C@@H]2C1` here?
Its Potency is “inactive”.

For `CN1CCCN=C1COC(=O)C(O)(c1ccccc1)C1CCCCC1` (stereo not given), which Potency is on record?
Its Potency is “inactive”.

With `O=C(O)CCc1nc(-c2ccccc2)c(-c2ccccc2)o1` as the molecule, how does the Potency read?
The Potency was “inactive”.

For `OCCOCC#CCOCCO`, which Potency is on record?
The Potency was “inactive”.

For `Cc1cccc(N(C)C(=S)Oc2ccc3c(c2)CCC3)c1`, which Potency is on record?
Its Potency is 11.9 µM (active).
